# Source: PubChem (National Center for Advancing Translational Sciences (NCATS))
# AT treatment: potential ataxia-telangiectasia treatment. F2112 A-T fibroblasts, KAP-1 phosphorylation AlphaLISA; neocarzinostatin DNA damage 30 min before lysis. AID 485349. Potency, µM (series often up to 57.5 µM), for inactives: at the highest dose activation, actives largely listed as activators. hit rate 0.19% among 320,000; note: potency is the fitted concentration of half-maximal effect; % of control where 0% means no effect; nearly all actives have a fitted effect of over 45% in size
#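 ATM-like activity read as KAP-1 phosphorylation via AlphaLISA donor/acceptor antibody pairs after lysis and 6 hr at 25C. Cells were ATM-null patient fibroblasts (F2112, hTERT), dosed 60 min, then exposed to the DSB inducer NCS for 30 min.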
# Anesthetic bind: binds horse apoferritin like a general anesthetic | P02791 | apoferritin/1-aminoanthracene competitive binding, fluorescence | Potency, µM (series often up to 77.5 µM), inactives show at the top dose activity change, negative = displacement, most hits filed as inhibitors | hit rate 0.074% among 350,000; note: potency is the fitted concentration of half-maximal effect; % is set by controls: 0 for no effect and ±100 for the full control effect; nearly all actives have a fitted effect of over 20% in size
# Target sequence (P02791 2-175 limits assumed): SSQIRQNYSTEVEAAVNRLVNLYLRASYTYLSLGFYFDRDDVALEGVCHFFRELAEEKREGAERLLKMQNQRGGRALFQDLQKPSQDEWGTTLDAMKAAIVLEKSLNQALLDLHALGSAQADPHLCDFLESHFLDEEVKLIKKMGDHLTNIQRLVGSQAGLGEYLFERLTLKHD
#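 Concentration-response curves derived by four-parameter Hill fitting of normalized fluorescence, where compounds displaced 1-AMA from 10 uM horse apoferritin following a brief 10 min room-temperature incubation; propofol titration acted as positive control.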
# LDHA block: blocks human lactate dehydrogenase A; P00338; purified LDHA, NADH/diaphorase-resazurin fluorescence; hits give low values; activity change, % (values are at about 110 or 230 µM); hit rate 0.15% among 480,000; in the data active = activity change below about -30%; inconclusive = mostly about -25% to -30%;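 note: plate controls were DMSO wells for no effect and wells without enzyme for full effect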
#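 LDH5 2 nM; NADH 0.06 mM, pyruvate 0.2 mM; 200 mM Tris pH 7.4, EDTA, Tween-20; 5 min RT. Detection: diaphorase 0.133 mg/mL + resazurin 37 µM, fluorescence ex540/em590 at 0 and 20 min; normalized to enzyme-free and DMSO wells.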
# RGS4 inhibitor: human RGS4 inhibition; P49798; Transcreener GDP fluorescence polarization, RGS4-accelerated GTP hydrolysis; Potency, µM (highest dose often 114 µM), for inactives: top-dose activity change, negative = inhibition, most hits filed as inhibitors; hit rate 0.039% among 390,000; note: potency is the fitted concentration of half-maximal effect; % is set by controls: 0 for no effect and ±100 for the full control effect; nearly all actives have a fitted effect of over 75% in size
# Target sequence (P49798 whole entry, looked up): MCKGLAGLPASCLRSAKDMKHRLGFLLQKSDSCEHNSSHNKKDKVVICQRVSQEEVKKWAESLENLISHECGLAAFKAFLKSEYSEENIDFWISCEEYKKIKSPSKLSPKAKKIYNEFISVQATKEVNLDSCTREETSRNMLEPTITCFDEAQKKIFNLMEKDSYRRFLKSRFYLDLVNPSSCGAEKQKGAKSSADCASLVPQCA
#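 MLSMR compounds (23 nl, pin-transferred) preincubated 10 min at room temperature with a 500nM (2x) first reagent, then RGS4 at 900nM (2x) plus Transcreener GDP mix added; fluorescence polarization (620/688 nm) read before and after 90 min at 30 °C.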
# Starred values were filed as active, the others as inactive; ? = inconclusive; . = no result shown; ! = not active in a repeat; [ ] = dose if it differs, or a comment. Hits are enriched below; roughly 0.35% of the tested compounds scored in any of these assays. Unless noted, calls come from the whole dose curve; as a rule, active = well fitted curve in the direction sought with a large enough effect; inconclusive = small, poorly fitted or top-dose-only effect, or another doubt; inactive = no such curve, though single readings can be large; an effect the other way counts as inactive or inconclusive.
SMILES,AT treatment,Anesthetic bind,LDHA block,RGS4 inhibitor
Cc1ccc(C(=O)NCC(=O)OCC(=O)c2ccc3c(c2)OCCO3)cc1C,9%,10µM*,-3,-28%
CCCCc1nc2ccccc2c(NC(=O)CNC(C)(C)C)c1CCC,.,-16%,?,-9%
Cc1cccc(CN2CCN(Cc3ccco3)CC2)c1,3%,-10%,-32*,-4%
COc1cccc(CNc2ccc(F)c(Cl)c2)c1,6%,8.9µM*,3,22%
CC(C)(C)c1ccc(S(=O)(=O)c2cnc(SCC(=O)Nc3ccc(F)c(Cl)c3)[nH]c2=O)cc1,.,?,-49*,?
O=C(NCCCNC(=O)c1c(F)cccc1F)c1c(F)cccc1F,-9%,-2%,0,-4%
CCOC(=O)N1CCN(C(=O)CCc2nc3sc4c(c3c(=O)[nH]2)CCCC4)CC1,10µM*,-3%,-6,15%
O=C(c1ccco1)N1CCN(Cc2cccc(F)c2)CC1,.,-1%,-32*,9%
O=C(OCn1nnc2ccccc2c1=O)C1CCCCC1,12%,40µM*,-7,-11%
COC(=O)c1ccccc1OCCCCN1CC(C)OC(C)C1 (stereo not drawn),0%,-4%,-31*,-12%
Cc1ccc(-c2cccc(N)c2)cc1,.,.,10,.
Cc1ccc2c3cc(-c4ccccc4)cn3ccn12,.,.,6,.
CCCN(CCC)Cc1c(C)[nH]c2ccc(Br)cc2c1=O,.,.,-31*,.
CCCn1nc(NC(=O)C2CCCO2)c2cc3ccc(C)cc3nc21 (stereo not drawn),25µM*,83%,5,6%
CCCCNC(=O)CN1CCN(Cc2ccc3cc(OC)ccc3c2)CC1,-7%,-3%,-33*,2%
CN(C)c1nc2ccccc2c(N)c1-c1ccccc1,0%,-14%,-38*,-1%
COC(=O)C1=CN(C(C)C)C=C(C(=O)OC)C1c1ccc(C)s1,.,.,6,.
COC(=O)c1c(C)[nH]c(-c2cccc(OC)c2)c1C1C(=O)Nc2ccc(F)cc21 (stereo not drawn),.,.,43,.
O=C(CCc1c[nH]c2ccccc12)NCc1ccncc1,6%,1%,-32*!,-6%
CC(C)(C)OC(=O)Nc1ccc(C(=O)NCC(c2ccco2)N2CCCC2)cc1 (stereo not drawn),.,.,-5,.
CC(C)NC(=O)NCc1c(-n2cccc2)sc2c1CCN(C)C2,.,.,1,.
Cc1cc(C)n(-c2nnc(Cl)c3ccccc23)n1,-5%,-3%,-5,-8%
CCOc1ccc2nc(S(=O)(=O)NC(=O)C3(C)CCN3C(=O)c3c(C)noc3C)sc2c1 (stereo not drawn),.,.,-15,.
COc1ccccc1C1=NC(c2ccccc2)CN1c1ccccc1 (stereo not drawn),28µM*,383%,0,-18%[56.9 µM]
O=C1C(NS(=O)(=O)c2cccs2)=C(N2CCOCC2)C(=O)c2ccccc21,7.1µM*,-2%,27,-2%
SMILES,AT treatment,Anesthetic bind,LDHA block,RGS4 inhibitor
COc1ccc(C(CNC(=O)C(Cc2ccccc2)NC(N)=O)N(C)C)cc1 (stereo not drawn),0.89µM*,-2%,-10,9%
COC(=O)N1C(=O)[C@](c2ccccc2)(C2CCCCC2)N1C(=O)OC,16%,?,1,-29%
O=C(NCC(Cl)c1ccc2ccccc2c1)c1c(F)cccc1F (stereo not drawn),20µM*,-18%,-4,2%
Cc1cc(=O)oc2cc(NC(=O)Cc3c(Cl)cccc3Cl)ccc12,.,.,3,.
FC(F)(F)c1cccc(OCc2nnc3n2CCC3)c1,24%,-8%,-8,21%
Nc1nc(SCc2ccc(Cl)cc2)ns1,22%,50µM*,-3,-16%
Cc1cccc(-c2nc(Nc3ccc(C(=O)O)cc3)c3ccccc3n2)c1,.,.,-39*,.
Oc1ccc2ccccc2c1CN(Cc1ccccc1)Cc1ccccc1,.,.,31,.
O=C(N1CCN(c2nc(-c3ccccc3)c3ccccc3n2)CC1)C(F)(F)F,.,.,3,.
CCCCCCCCCCS(=O)(=O)N/N=C/c1cccc([N+](=O)[O-])c1,.,.,12,.
COC(=O)N1C(=O)[C@](CC(C)C)(c2ccccc2)N1C(=O)OC,17%,-15%,-6,-25%
NNC(=O)c1cccc(S(=O)(=O)Nc2cc(Cl)ccc2Cl)c1,28µM*,-14%,-7,3%
CCCc1ccc(-c2c(C)sc(N)c2C#N)cc1,-16%,35µM*,2,-50%
Cc1ccc(C)c(N2N=C(C(=O)Nc3ccccc3S(=O)(=O)N3CCCCC3)CCC2=O)c1,.,.,-2,.
Cc1ccc2nc(C)cc(C(=O)NC3CCN(C(=O)c4ccccc4)CC3)c2c1,.,.,-15,.
COc1ccc(-c2cc(C(F)(F)F)nc(N3CCCCC3)n2)cc1OC,35µM*,-9%,8,-5%
NNC(=O)c1cc2cc3ccccc3nc2s1,18%,-20%,-34*,-13%[56.9 µM]
O=C(CN1C(=O)C2CCCCC2C1=O)OCn1nnc2ccccc2c1=O (stereo not drawn),-1%,-16%,-3,38%
Cc1cccc(C2CC(c3cccs3)=NN2c2nc(C)cs2)c1 (stereo not drawn),.,.,-1,.
O=C(O)c1cc(O)ccc1O,.,.,4,-5%
Nc1ncnc2c1ncn2[C@@H]1O[C@H](COP(=O)(O)OP(=O)(O)O)[C@@H](O)[C@H]1O,.,5%,.,?
COc1cccc(OC)c1C(=O)NC(=O)Nc1c(C)cccc1C,3.5µM*,-4%,-1,17%
CC(=O)NNC(=O)CN1C(=O)/C(=C/c2ccccc2)SC1=S,3.2µM*,-10%,-2,8%[56.9 µM]
COc1ccccc1NS(=O)(=O)c1cccc(C(=O)NN)c1,-1%,?,-12,1%
Cn1nc(-c2ccc(Cl)cc2)c2cc(C(=O)Oc3ccccc3Cl)sc21,.,.,1,.
SMILES,AT treatment,Anesthetic bind,LDHA block,RGS4 inhibitor
Cc1cccc(-c2nc3n(CC(=O)N4CCCCCC4)c(C)cc(=O)n3n2)c1,.,.,-31*,.
Fc1ccc(C2C=C(c3ccccc3)NC(=S)N2)cc1 (stereo not drawn),.,.,-8,.
COC(=O)c1ccc(CN2[C@H](C(=O)OC)C[C@@]3(O)[C@H](O)[C@H](O)[C@H](O)C[C@@H]23)cc1,23%,-12%,4,6%
COC(=O)c1cc(-c2ccc(F)cc2)nc2onc(-c3ccccc3)c12,.,.,15,.
Cc1cc(C)n(-c2n[nH]c(=O)c3ccccc23)n1,18µM*,5%,-3,-6%[56.9 µM]
CCc1nnc(NC(=O)C(CC)c2ccccc2)s1 (stereo not drawn),-2%,-9%,-2,16%
